Assay results reported in PubChem BioAssay (NCATS).
Records with an inconclusive call do not appear. Activity calls are given as the source filed them. Unless noted, calls follow the shape of the dose curve; as a rule, active = well fitted curve in the direction sought with a large enough effect; inconclusive = small, poorly fitted or top-dose-only effect, or another doubt; inactive = no such curve, though single readings can be large; an effect the other way counts as inactive or inconclusive.

Columns and labels:
[1] = biological target: ATP-dependent 6-phosphofructokinase (Trypanosoma brucei brucei) (UniProt O15648); test: qHTS Assay to Find Inhibitors of T. brucei phosphofructokinase: hit validation (AID 492961)
Procedure, shortened: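 Luminescence from ADP-Glo reports ADP generated as T. brucei PFK (1.25 nM) phosphorylates 0.5 mM fructose-6-phosphate using 0.1 mM ATP. Reactions ran 45 min at room temperature, pH 8.0.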

[2] = S16 Schwann cell viability assay (CellTiter-Glo assay) (AID 624031);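 also: cellular ATP luminescence as a viability measure; nearly all actives have a fitted effect of over 70% in size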
Procedure, shortened: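 CellTiter-Glo ATP luminescence counter-screen in untransfected S16 rat Schwann cells, 24h compound exposure at 37 degree Celsius after overnight seeding (500-750 cells/well); response scaled between cell-free wells and DMSO (0% activity), curves classed by r2 and magnitude.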

[3] = S16 Schwann cell PMP22 intronic element beta-lactamase assay (AID 624044; calls by dose curve; also: nearly all actives have a fitted effect of over 15% in size); details: S16 rat Schwann cells, PMP22 element beta-lactamase FRET, 24 h; ratio activity, negative = inhibition: at 38.3 µM (top of the series)
Procedure, shortened: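 Beta-lactamase reporter under a PMP22 intronic regulatory element in stable S16 rat Schwann cells; 24 h compound exposure. 460 nm blue signal normalized between DMSO (0%) and potassium clavulanate, with 535 nm FRET tracking viability; curves classed by r2 and response.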

[4] = qHTS profiling for inhibitors of Plasmodium falciparum proliferation (AID 504749); also: nearly all actives have a fitted effect of over 60% in size; also: potency is read from the fitted curve at half-maximal effect; details: P. falciparum in erythrocytes, SYBR Green DNA, 72 h; parasite line B
Procedure, shortened: (§1)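 SYBR Green fluorescence (ex 485 nm, em 535 nm) reports parasite DNA after 72 h compound exposure of infected red cells at 0.3% parasitemia, 2.5% hematocrit; signal normalized to 0.29 uM artemisinin and vehicle wells.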

7G8 = test: as above; details: P. falciparum in erythrocytes, SYBR Green DNA, 72 h; series mostly up to 28.7 µM
Procedure, shortened: as §1

AA1029 = test: as above; details: P. falciparum in erythrocytes, SYBR Green DNA, 72 h; series mostly up to 28.7 µM
Procedure, shortened: as §1

AS120 = test: as above; details: P. falciparum in erythrocytes, SYBR Green DNA, 72 h; series mostly up to 28.7 µM
Procedure, shortened: as §1

ATS189 = test: as above; details: P. falciparum in erythrocytes, SYBR Green DNA, 72 h; series mostly up to 28.7 µM
Procedure, shortened: as §1

ATS95 = test: as above; details: P. falciparum in erythrocytes, SYBR Green DNA, 72 h; series mostly up to 28.7 µM
Procedure, shortened: as §1

C2A = test: as above; details: P. falciparum in erythrocytes, SYBR Green DNA, 72 h; series mostly up to 28.7 µM
Procedure, shortened: as §1

CP191 = test: as above; details: P. falciparum in erythrocytes, SYBR Green DNA, 72 h; series mostly up to 28.7 µM
Procedure, shortened: as §1

CP211 = test: as above; details: P. falciparum in erythrocytes, SYBR Green DNA, 72 h; series mostly up to 28.7 µM
Procedure, shortened: as §1

CP217 = test: as above; details: P. falciparum in erythrocytes, SYBR Green DNA, 72 h; series mostly up to 28.7 µM
Procedure, shortened: as §1

CP237 = test: as above; details: P. falciparum in erythrocytes, SYBR Green DNA, 72 h; series mostly up to 28.7 µM
Procedure, shortened: as §1

CP250 = test: as above; details: P. falciparum in erythrocytes, SYBR Green DNA, 72 h; series mostly up to 28.7 µM
Procedure, shortened: as §1

CP252 = test: as above; details: P. falciparum in erythrocytes, SYBR Green DNA, 72 h; series mostly up to 28.7 µM
Procedure, shortened: as §1

CP256 = test: as above; details: P. falciparum in erythrocytes, SYBR Green DNA, 72 h; series mostly up to 28.7 µM
Procedure, shortened: as §1

CP260 = test: as above; details: P. falciparum in erythrocytes, SYBR Green DNA, 72 h; series mostly up to 28.7 µM
Procedure, shortened: as §1

CP266 = test: as above; details: P. falciparum in erythrocytes, SYBR Green DNA, 72 h; series mostly up to 28.7 µM
Procedure, shortened: as §1

CP335 = test: as above; details: P. falciparum in erythrocytes, SYBR Green DNA, 72 h; series mostly up to 28.7 µM
Procedure, shortened: as §1

DIV14 = test: as above; details: P. falciparum in erythrocytes, SYBR Green DNA, 72 h; series mostly up to 28.7 µM
Procedure, shortened: as §1

DIV17 = test: as above; details: P. falciparum in erythrocytes, SYBR Green DNA, 72 h; series mostly up to 28.7 µM
Procedure, shortened: as §1

Dd2 = test: as above; details: P. falciparum in erythrocytes, SYBR Green DNA, 72 h; series mostly up to 28.7 µM
Procedure, shortened: as §1

ECU = test: as above; details: P. falciparum in erythrocytes, SYBR Green DNA, 72 h; series mostly up to 28.7 µM
Procedure, shortened: as §1

GB4 = test: as above; details: P. falciparum in erythrocytes, SYBR Green DNA, 72 h; series mostly up to 28.7 µM
Procedure, shortened: as §1

HB3 = test: as above; details: P. falciparum in erythrocytes, SYBR Green DNA, 72 h; series mostly up to 28.7 µM
Procedure, shortened: as §1

ICS = test: as above; details: P. falciparum in erythrocytes, SYBR Green DNA, 72 h; series mostly up to 28.7 µM
Procedure, shortened: as §1

N140 = test: as above; details: P. falciparum in erythrocytes, SYBR Green DNA, 72 h; series mostly up to 28.7 µM
Procedure, shortened: as §1

P93_24 = test: as above; details: P. falciparum in erythrocytes, SYBR Green DNA, 72 h; series mostly up to 28.7 µM
Procedure, shortened: as §1

P94_40 = test: as above; details: P. falciparum in erythrocytes, SYBR Green DNA, 72 h; series mostly up to 28.7 µM
Procedure, shortened: as §1

PAD = test: as above; details: P. falciparum in erythrocytes, SYBR Green DNA, 72 h; series mostly up to 28.7 µM
Procedure, shortened: as §1

PC26 = test: as above; details: P. falciparum in erythrocytes, SYBR Green DNA, 72 h; series mostly up to 28.7 µM
Procedure, shortened: as §1

SC27B = test: as above; details: P. falciparum in erythrocytes, SYBR Green DNA, 72 h; series mostly up to 28.7 µM
Procedure, shortened: as §1

TAB109 = test: as above; details: P. falciparum in erythrocytes, SYBR Green DNA, 72 h; series mostly up to 28.7 µM
Procedure, shortened: as §1

TAB113 = test: as above; details: P. falciparum in erythrocytes, SYBR Green DNA, 72 h; series mostly up to 28.7 µM
Procedure, shortened: as §1

TAB165 = test: as above; details: P. falciparum in erythrocytes, SYBR Green DNA, 72 h; series mostly up to 28.7 µM
Procedure, shortened: as §1

W2 = test: as above; details: P. falciparum in erythrocytes, SYBR Green DNA, 72 h; series mostly up to 28.7 µM
Procedure, shortened: as §1

Measured: Potency

Sequence of ATP-dependent 6-phosphofructokinase (Trypanosoma brucei brucei) (O15648 whole entry, looked up): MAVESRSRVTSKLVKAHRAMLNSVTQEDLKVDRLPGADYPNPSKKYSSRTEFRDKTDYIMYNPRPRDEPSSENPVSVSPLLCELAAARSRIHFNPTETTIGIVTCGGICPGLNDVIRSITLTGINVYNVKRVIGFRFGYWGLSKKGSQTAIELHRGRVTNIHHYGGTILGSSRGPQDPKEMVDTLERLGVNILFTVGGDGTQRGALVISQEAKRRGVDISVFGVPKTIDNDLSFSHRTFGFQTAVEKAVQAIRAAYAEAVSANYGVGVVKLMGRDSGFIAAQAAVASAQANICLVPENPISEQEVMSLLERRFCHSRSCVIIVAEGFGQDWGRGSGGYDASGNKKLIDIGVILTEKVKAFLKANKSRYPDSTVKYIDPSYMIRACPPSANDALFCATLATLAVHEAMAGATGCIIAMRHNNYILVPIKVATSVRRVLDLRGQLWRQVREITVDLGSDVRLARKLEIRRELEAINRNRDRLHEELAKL

CO[C@H]1/C=C/O[C@@]2(C)Oc3c(C)c(O)c4c(O)c(c5c(c4c3C2=O)NC2(CCN(CC(C)C)CC2)N=5)=NC(=O)/C(C)=C\C=C\[C@H](C)[C@H](O)[C@@H](C)[C@@H](O)[C@@H](C)[C@H](OC(C)=O)[C@@H]1C
active: [4] 4.47 µM | 7G8 7.08 µM | AA1029 11.2 µM | AS120 12.6 µM | ATS189 5.01 µM | ATS95 8.91 µM | C2A 8.91 µM | CP191 8.91 µM | CP217 8.91 µM | CP237 10 µM | CP250 7.08 µM | CP252 8.91 µM | CP256 8.91 µM | CP260 8.91 µM | CP335 13.5 µM | DIV14 8.49 µM | DIV17 10.7 µM | Dd2 7.94 µM | ECU 7.94 µM | GB4 12 µM | HB3 11.2 µM | ICS 8.91 µM | N140 8.91 µM | P93_24 6.31 µM | P94_40 8.91 µM | PAD 10 µM | PC26 10.7 µM | SC27B 8.91 µM | TAB109 11.2 µM | TAB113 7.94 µM | TAB165 7.94 µM | W2 4.78 µM
inactive: [1] | [2] | [3] | CP211 | CP266
